Screens as filed in PubChem BioAssay.
hcDAF12 agonist: H. contortus DAF-12 nuclear receptor activators, primary screen, cell-based, luminescence, HEK293, lit1-tk-luc reporter. HEK293 hcDAF-12 lit1-tk-luc reporter; 0% DMSO, 100% Δ7-dafachronic acid. 1.4% of 370,000 active. activation, % at 6.8 µM;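 active = activation above the mean of all tested compounds plus 3 SD, cut at about 5.5% in these data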
DAX1 inh-1: DAX1 (NR0B1) inhibitors on StAR promoter, primary screen, cell-based, luminescence, SF-1 (NR5A1), full-length DAX-1. HEK293T StAR-luciferase reporter, SF-1/DAX-1 repression relief. inhibition, % at 6.8 µM. 1.1% of 370,000 active. AID 652010, 2013;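 active = inhibition above the mean over all tested compounds plus 3 SD, cut at about 3.6% in these data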;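 also: higher inhibition means more luminescence from relief of DAX-1 repression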
SMARCA2 act: SMARCA2 (BRM) function activators, primary screen, cell-based, luminescence, high throughput. MG213 cells, MMTV-luciferase reporter, dexamethasone, overnight. activation, % at 9.1 µM. 1% of 370,000 active. AID 652017, 2013; in the data active = activation above about 7.8%
hgDAF12 agonist: H. glycines DAF-12 receptor agonists, primary screen, cell-based, luminescence, HEK293, GAL4 fusion, UAS-luciferase; Nuclear hormone receptor DAF-12 (Heterodera glycines), GAL4 fusion; 1.8% of 370,000 active; HEK293 GAL4-hgDAF12 UAS-luciferase reporter, agonist luminescence; normalized to butyrate control; activation, % at 6.8 µM;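 active = activation above a cutoff set at the mean of all screened compounds plus 3 SD, cut at about 10% in these data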
ssDAF12 agonist: S. stercoralis DAF-12 nuclear receptor activators, primary screen, cell-based, luminescence, HEK293, GRIP1 co-expression, lit1-tk-luc; Nuclear hormone receptor DAF-12 (Strongyloides stercoralis); HEK293 ssDAF-12/GRIP1 lit1-tk-luc reporter; % of 3 µM dafachronic acid response; activation, % at 6.8 µM; 1% of 370,000 active; AID 652126, 2013;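 active = activation above the mean over all tested compounds plus 3 SD, cut at about 0.9% in these data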
DAX1 inh-2: DAX1 (NR0B1) inhibitors, primary screen, cell-based, HEK293, Gal4-DAX1, luciferase luminescence; HEK293 Gal4-DAX1 luciferase reporter; inhibition, % at 6.75 µM; 0.99% of 340,000 active; AID 504766, 2011;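 active = inhibition above the mean over all tested compounds plus 3 SD, cut at about 4.2% in these data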;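 also: inhibition shows as a rise in luminescence from relieved DAX1 repression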
Target sequence (P51843 207-470 limits assumed): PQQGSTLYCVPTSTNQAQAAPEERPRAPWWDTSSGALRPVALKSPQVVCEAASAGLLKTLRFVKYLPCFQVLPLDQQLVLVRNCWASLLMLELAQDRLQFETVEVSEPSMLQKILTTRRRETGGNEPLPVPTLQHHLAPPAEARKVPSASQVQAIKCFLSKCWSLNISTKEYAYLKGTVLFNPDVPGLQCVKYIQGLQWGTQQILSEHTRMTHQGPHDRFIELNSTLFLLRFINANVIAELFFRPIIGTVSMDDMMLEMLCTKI
Numbers stand for hits; – = inactive; · = not tested or not shown. Hits are enriched below; roughly 4.8% of the tested compounds scored in any of these assays.

SMILES | hcDAF12 agonist | DAX1 inh-1 | SMARCA2 act | hgDAF12 agonist | ssDAF12 agonist | DAX1 inh-2
Cn1c2ccccc2c2nnc(NN)nc21 | 5.7 | – | – | – | – | –
CC(C)(C)c1ccc(S(=O)(=O)NCC(=O)Nc2ccc(-c3nc4ccccc4s3)cc2)cc1 | – | – | – | – | – | –
C=CCN(C)CC#Cc1ccc(C)cc1 | – | – | – | – | – | ·
COc1cc(/C=C/C(=O)NC(=O)c2ccccc2O)ccc1O | – | – | – | – | – | –
COC(=O)c1ccc2nc(-c3ccccc3)c(Cc3cccc(Cl)c3)n2c1 | – | – | – | – | 1.2 | ·
O=C(OCc1cn(Cc2cc(F)ccc2F)nn1)N1CCOCC1 | – | – | – | – | – | ·
Cc1csc(NC(=O)c2ccco2)n1 | – | – | – | – | 1.0 | –
O=C1NC(=Nc2ccccc2)S/C1=C\c1ccccc1 | – | – | – | – | 1.0 | –
CS(=O)(=NS(=O)(=O)c1ccc(Cl)cc1)c1ccccc1 (stereo not given) | – | – | – | – | – | 4.3
C[C@H]1[C@@H](NCc2ccccc2)CC[C@@]23CCCN2C(=O)CCC[C@@H]13 | – | · | · | – | – | ·
CCCCC(=O)Nc1cnc(NC(=O)c2cccs2)cc1C | – | – | – | 11.7 | – | –
Fc1cccc2sc(Nc3nnc(-c4ccco4)o3)nc12 | – | – | – | 12.7 | – | –
Cc1ccc(NC(=O)CNc2cccc(S(=O)(=O)N3CCCCC3)c2)cc1F | – | – | – | – | – | –
Cc1ccc(S(=O)(=O)NN=C2CCc3ccccc32)cc1 | – | – | – | – | 1.6 | –
Cc1ccccc1NC(=O)N(C)[C@H]1C[C@H]2c3[nH]c4c(-c5ccccc5)cccc4c3CCN2C[C@H]1[C@H](C)O | – | – | – | – | – | ·
O=C1CN(c2ccccc2)C(=S)N1c1ccccc1 | – | – | – | – | – | 4.4
O=C(CCNc1ccccc1)c1ccc2c(c1)OCO2 | – | – | – | 11.3 | – | 4.8
COCCNC(=O)C(=O)NNS(=O)(=O)c1ccc(Cl)cc1 | – | – | – | – | – | 4.5
COC(=O)c1c(C)[nH]c(/C=N/Nc2ccccc2)c1C | – | – | 15 | – | – | –
COc1ccc(C2OC(=O)C(C)(C)C(=O)C2(C)C)cc1OC (stereo not given) | – | – | – | – | – | –
CSc1ccc(/C=C/C(=O)c2c(O)cc(C)oc2=O)cc1 | – | – | – | – | – | 6.6
CCCCOCCCNC(=O)C[C@H]1C[C@@]2(C(=O)OC)C(=C[C@H](C(C)C)O[C@@H]2C2CC2)N(CCc2ccc(OC)c(OC)c2)C1=O | – | – | – | – | – | ·
O=C(CSc1ccccn1)N/N=C/c1c[nH]c2ccccc12 | 5.8 | – | – | – | – | –
CCCOc1ccc(-c2nc(SCc3ccccc3)[nH]c(=O)c2C#N)cc1OC | – | – | – | – | 4.3 | –
COc1cccc(NC(=O)NC2CCCCN(Cc3ccc(C)cc3)C2=O)c1 (stereo not given) | – | – | – | – | – | ·
SMILES | hcDAF12 agonist | DAX1 inh-1 | SMARCA2 act | hgDAF12 agonist | ssDAF12 agonist | DAX1 inh-2
O=C(Cn1cnc2ccccc2c1=O)c1ccccc1 | – | – | – | – | – | –
CCCCNC(=O)C[C@H]1C[C@@]2(C(=O)OC)C(=C[C@H](C(C)C)O[C@@H]2C2CC2)N(Cc2ccco2)C1=O | – | – | – | – | – | ·
COC(=O)C1(C(=O)OC)C[C@H](/C=C/c2ccccc2)N(Cc2ccccc2OC)[C@@H]1c1ccccc1 | – | 3.9 | – | – | – | ·
NC(CO)(CO)COCc1ccccc1 | – | – | – | – | 1.3 | –
c1ccc(N2CCN(c3ccccc3)C2c2cccs2)cc1 | – | – | – | – | – | 7.7
COC(=O)[C@]12C[C@H](CC(=O)NCc3cccs3)C(=O)N(Cc3ccc4c(c3)OCO4)C1=C[C@H](C(C)C)O[C@@H]2C1CC1 | – | – | – | – | – | ·
CSc1nnc(-c2ccc([N+](=O)[O-])cc2)o1 | – | – | – | – | – | –
CCN(CC)S(=O)(=O)c1cc(C(=O)NC2CCCCC2)ccc1C | – | – | – | 11.0 | – | –
CCOc1ccc(NC(=O)Cn2cncc2-c2ccc([N+](=O)[O-])cc2)cc1 | – | – | – | – | – | –
CCOC(=O)C1CSCCS(=O)(=O)N1Cc1ccc(F)cc1 (stereo not given) | – | – | – | – | – | ·
CC(=O)CC[C@H]1CC[C@]2(CCCN(C(=O)c3ccco3)C2)O1 | – | – | – | – | – | ·
Cc1ccccc1C(=O)Nc1nnc(SCC(=O)NCc2ccco2)s1 | 5.9 | 8.0 | – | 11.8 | – | –
COc1ccc(C(=O)NCC(=O)Nc2ccc(-c3ccccc3)cc2)cc1 | – | – | – | – | – | –
C[C@H]1[C@@H](OC(=O)NCc2ccc(Cl)c(Cl)c2)CC[C@@]23CCCN2C(=O)CCC[C@@H]13 | – | · | · | – | – | ·
CC(=O)C1(C(=O)Nc2cc(C)cc(C)c2)CC(c2ccccn2)=NO1 (stereo not given) | – | – | – | – | – | ·
O=C(NC(=S)Nc1ccc2cn[nH]c2c1)c1ccccc1 | – | 3.6 | – | 12 | – | –
N/C(=N\OC(=O)COc1ccc2ccccc2c1Br)c1ccccn1 | – | – | – | – | – | –
COc1ccc(-c2nnc(-c3ccccc3O)o2)cc1 | – | – | – | 12 | – | –
CC(=O)Nc1sc2c(c1C(N)=O)CCC2 | – | – | – | – | – | –
COC(=O)[C@@]1(OC(C)=O)CC(OC(C)=O)[C@H](OC(C)=O)[C@H](OC(C)=O)C1Br (stereo not given in full) | – | · | · | – | – | ·
O=C(CSc1nnc(-c2ccc(Cl)cc2)o1)N1CCOCC1 | – | – | – | 11 | – | –
O=C(CSc1nc2ccccc2c(=O)[nH]1)Nc1ccc(C(=O)O)cc1 | – | – | – | – | – | –
CC(C)c1cc(C(=O)N/N=C/c2c[nH]c3ccccc23)n[nH]1 | – | – | – | – | – | 4.7
